Bioassay records: PubChem, University of Pittsburgh Molecular Library Screening Center
Many of the other results were omitted from the sample, so hits are more common in it than they were.
HIV RNase H inh: inhibitors of HIV-1 reverse transcriptase RNase H | AID 565 | hit rate 1.9% among 65,000 | RT-RNase H RNA/DNA duplex cleavage, fluorescence | inhibition, % at 10 µM; in the data active means inhibition above about 50%
Starred values were filed as active, the others as inactive.

How did CCCN(CCC)CCCNC(=O)c1cc2cc3ccc(OC)cc3nc2o1 do in these assays?
HIV RNase H inh: -21.6

Results for CCc1nnc(NC(=O)C2Cc3ccccc3CN2S(=O)(=O)c2cccs2)s1 (centres undefined) ?
HIV RNase H inh: 50.5*

How did c1ccc(N2CCN(c3ccccc3)C2c2cccs2)cc1 do in these assays?
HIV RNase H inh: -6.3

How did Cc1nn(-c2ccccc2)c(=S)n1-c1ccccc1 do in these assays?
HIV RNase H inh: 3.0

What do the screens show for `O=C(CCc1ccccc1)Nc1nc2ccc(S(=O)(=O)N3CCOCC3)cc2s1`?
HIV RNase H inh: 63.8*

What do the screens show for `O=C(c1ncc[nH]1)c1ccccc1C(=O)N1CCOCC1`?
HIV RNase H inh: -0.7

How did CCOc1ccccc1NC(=O)N1CCCC1C(=O)Nc1ccc(-n2cnnn2)c(C)c1 (centres undefined) do in these assays?
HIV RNase H inh: -6.6

Results for Cc1ccccc1NS(=O)(=O)c1cc(S(C)(=O)=O)ccc1Cl ?
HIV RNase H inh: -0.3

How did CC/C(=C\C(=O)c1cccnc1)Nc1ccc(C)c(C)c1 do in these assays?
HIV RNase H inh: -23.8

Results for CC1CCN(C(=O)CSc2ccc3nnc(-c4ccccc4)n3n2)CC1 ?
HIV RNase H inh: -8.4

Results for CSc1nc(SCC(=O)NCc2ccco2)c2c3c(sc2n1)CN(C)CC3 ?
HIV RNase H inh: 10.5

Results for CCc1nnc2sc(-c3ccc(NC(=O)c4ccc5c(c4)OCCO5)cc3)nn12 ?
HIV RNase H inh: 4.4

Results for CCC(c1nnnn1Cc1ccco1)N(CCc1ccccc1)Cc1cc2cc(C)ccc2[nH]c1=O (centres undefined) ?
HIV RNase H inh: 61.3*

How did Cc1cc(NC(=O)COC(=O)C(Nc2ccc(C(F)(F)F)cc2Cl)C(C)C)no1 (centres undefined) do in these assays?
HIV RNase H inh: 8.0

Results for Cc1csc(NC(=O)c2cccc(S(=O)(=O)N3CCCCC3)c2)n1 ?
HIV RNase H inh: -4.7

Results for c1ccc(OCc2nn3c(-c4ccncc4)nnc3s2)cc1 ?
HIV RNase H inh: -18.6

How did Cc1nnc2sc(-c3ccc(NC(=O)c4ccc(-c5ccc(Cl)cc5Cl)o4)cc3)nn12 do in these assays?
HIV RNase H inh: 50.0*

What do the screens show for `O=C(Nc1ccc(N2CCCCC2)c(C(=O)O)c1)c1ccco1`?
HIV RNase H inh: -14.9

How did COC(=O)c1ccc(CSc2ncnc3c2sc2nc(N4CCOCC4)c4c(c23)CCCC4)o1 do in these assays?
HIV RNase H inh: 82.9*

Results for O=C(Nc1nnc(C2CC2)s1)C1Cc2ccccc2CN1S(=O)(=O)c1cccs1 (centres undefined) ?
HIV RNase H inh: 58.9*

Results for Cc1nn(-c2ccccc2)c(Cl)c1C(=O)Nc1nnc(C2CCCC2)s1 ?
HIV RNase H inh: -18.6

What do the screens show for `COc1ccc(OC)c(C2CC(=O)Nc3cc(OC)c(OC)c(OC)c32)c1` (centres undefined)?
HIV RNase H inh: 6.2

What do the screens show for `CCc1nnc(NC(=O)C2CCCN2S(=O)(=O)c2ccc(C)cc2)s1` (centres undefined)?
HIV RNase H inh: -11.3

Results for CC1=Nn2c(nnc2-c2n[nH]c3c2CCC3)SC1 ?
HIV RNase H inh: -4.7

Results for NS(=O)(=O)c1ccc(N=Cc2c(O)n(C3CCCCC3)c(=O)n(C3CCCCC3)c2=O)cc1 ?
HIV RNase H inh: 51.9*

What do the screens show for `CS(=O)(=O)N(CCc1ccccc1)CC(=O)N1CCc2ccccc2C1`?
HIV RNase H inh: -11.0

How did CCOCCCNS(=O)(=O)c1ccc(Br)cc1 do in these assays?
HIV RNase H inh: -37.5

How did CCCCCn1c(=NC(C)=O)c(C#N)cc2c(=O)n3cccc(C)c3nc21 do in these assays?
HIV RNase H inh: 0.2

How did CCOC(=O)Cc1csc(NC(=O)c2cccc(N3C(=O)CCC3=O)c2)n1 do in these assays?
HIV RNase H inh: -16.8

Results for Cc1ccc(C(=O)CSc2nnc(-c3ccco3)n2CC2CCCO2)cc1 (centres undefined) ?
HIV RNase H inh: -0.9

Results for COc1cccc2c1NC(C(=O)O)C1CC=CC21 (centres undefined) ?
HIV RNase H inh: -2.9

How did Cc1cc(NC(=O)CCC(=O)N(c2ccccc2)C(C(=O)NCC2CCCO2)c2cccnc2)no1 (centres undefined) do in these assays?
HIV RNase H inh: -11.6

Results for COc1ccc(-c2nnc(SCC(=O)N3CCCC3)o2)cc1OC ?
HIV RNase H inh: 4.4

What do the screens show for `Cc1onc(-c2ccccc2)c1C(=O)N1CCc2ccccc21`?
HIV RNase H inh: -19.6

What do the screens show for `CC1(C2(O)CC(c3ccccc3)ON2)CCCCC1` (centres undefined)?
HIV RNase H inh: 2.2

What do the screens show for `Cc1nc(-c2cccc(S(=O)(=O)N3CC(C)OC(C)C3)c2)cs1` (centres undefined)?
HIV RNase H inh: -10.8

What do the screens show for `O=C(CCn1c(=O)sc2ccccc21)NCCC1=CCCCC1`?
HIV RNase H inh: -24.5

How did COc1ccc(-c2ccc(SCC(=O)N3CCOCC3)nn2)cc1OC do in these assays?
HIV RNase H inh: -0.1
